# Assays:
# Test in all cases: PBM binding z-score (relative to random genomic background probes); higher = stronger binding; sequences stand for … in GC…GCGATTGACAGCGTAGAATGAAGG
# [1] = test system: RARb homodimer (NR concentration 270 nM)
# Outline: (§1)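 Binding z-scores were set against random background probes. The data came from custom Agilent 4×180K protein-binding microarrays carrying double-stranded probes with 34-nt variable regions, incubated 1 h with ligand-free nuclear receptor dimers. Partner-specific antibodies detected binding, and scanned fluorescence was regression-normalized.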
# [2] = test system: RARg:RXRa (NR concentration 270 nM, RXRa partner concentration 90 nM)
# Outline: as §1
# [3] = test system: RARg homodimer (NR concentration 270 nM)
# Outline: as §1
# [4] = test system: RXRa DBDmut IVT, anti-RXR (DBD mutation: RXRa K156A/R161A, NR concentration 90 nM)
# Outline: as §1
# [5] = test system: RXRa homodimer (NR concentration 180 nM)
# Outline: as §1
# [6] = test system: THRa:RXRa (NR concentration 90 nM, RXRa partner concentration 90 nM)
# Outline: as §1
# [7] = test system: THRa homodimer (NR concentration 90 nM)
# Outline: as §1
# [8] = test system: VDR homodimer (NR concentration 270 nM)
# Outline: as §1
Sequence,PBM binding z-score [1],PBM binding z-score [2],PBM binding z-score [3],PBM binding z-score [4],PBM binding z-score [5],PBM binding z-score [6],PBM binding z-score [7],PBM binding z-score [8]
GGAACGAGGGCATTCGAGTAGATAGCATGGCGAT,0.0849,0.96,1.23,3.24,0.859,1.41,-0.662,1.51
CCTCGGAGGACAACAGGACGTCAGAGCTGCCAGA,0.189,0.272,1.12,0.0264,-0.244,0.648,-0.377,-0.354
CATACAGGGTCAGCTAGGCCAGAATAGGGACGGC,3.37,4.33,4.34,1.53,4.26,3.04,1.13,0.805
CCTACTGGGCCAAGTTCATTGATCAGTCAAAGCA,1.71,1.45,1.09,2.37,0.409,0.994,0.294,4.4
CAGCCTAGGTCAGAGCCAGTATAGGAGGAACGTT,2.13,2.87,3.5,0.588,1.5,1.76,0.271,-0.348
ACTATTGGTTGAGACGAGGGCAACCGATAGGTTG,1.15,0.833,0.715,0.116,0.596,2.69,0.731,1.02
CCTGCTAGGTCATGGTCAGCTAGTCTACAGTATG,3.22,4.05,4.82,1.84,2.76,3.03,1.25,0.287
ACAGAAAGGTGATGAAGGTAACTCAGGCTATCAT,0.99,1.18,1.35,0.11,1,1.44,0.0697,-0.00913
AGAATGAGGATACCAAAGATCAGGGAAACGCTTG,-0.727,0.287,0.437,-0.419,0.36,1.5,0.171,-0.61
ACCTACGGGTCAACGAGGTTATAGCACGCGTATA,3.18,5.47,4.95,2.06,5.89,3.88,0.718,3.51
CAAACTAGATCACAGAGGTCAAAGTCCGTGCGTA,4.34,4.96,4.25,2.41,5.63,3.64,1.29,5.11
CCTACTGGGCCATCAGGTTATTGATATCAACGTT,0.464,0.256,0.522,-0.157,0.0138,0.797,0.712,-0.275
TCGCGTAGGTTACCAATGGGGCATTCAGCTTTCT,0.809,1.42,0.306,0.302,0.572,0.107,-0.509,-0.338
CTCGAAAGGTCGTGCTCGGGTGAGTATACCAAAC,2.72,5.23,3.77,1.4,4.73,3.75,0.478,0.996
CAGCCTAGGTCAGGGCAAGTATAGGAGGAACGTT,2.89,3.37,4.42,0.0937,2.07,2.2,0.481,-0.0774
CCTATTAGTTGACCATAAGCGCAACCGAAGCTCG,0.669,0.621,0.455,0.856,0.371,0.364,0.809,0.721
AGAACGAGGTTATACGTAGATCAGGGAAGAAAGT,0.438,1.69,1.07,1.54,2.02,1.41,0.179,0.807
AATCAAAGTTCAGGACGAGGTAACGTAAAGCACG,3.22,4.66,4.55,2.68,2.92,3.92,1.58,2.06
CCTGCTACGTCAATGGTCAGCTAAAGCAGCTCGC,0.4,-0.424,-0.342,0.29,-0.492,-0.534,-0.374,-0.434

Sequence,PBM binding z-score [1],PBM binding z-score [2],PBM binding z-score [3],PBM binding z-score [4],PBM binding z-score [5],PBM binding z-score [6],PBM binding z-score [7],PBM binding z-score [8]
TAGCCTAGGTCAGATCGGGCCAGTAAACGCTATA,1.72,2.66,3.21,-0.396,1.32,3.89,-0.219,-0.568
CCTTACGGGTCACTGACAGGTTCTAGCATTTGGA,3.15,4.85,4.15,1.95,4.61,2.45,0.145,1.03
TTAGACAGGTGAAGGTAACTCAGGTACGCAGTCG,0.861,0.559,0.81,-0.329,0.753,1.48,0.377,0.53
ATATGTAGGTTACCTCCGGGTCATTCAGGCTATG,3.04,4.19,2.43,0.792,3.8,3.78,2.66,2.02
CGTCCAAGGTAATAGGAGGTCAGTGAAGACAGAT,2.88,2.11,2.21,0.17,1.8,3.94,1.27,1.2
ACTATCAGGCCAAGTTTGGGTCACTCAAACAAAG,2.56,2.71,2.11,0.348,0.935,2.93,1.81,0.829
CAAACTAGGTCACCGGAAGCTCAAAGTCCGCATG,3.48,4.84,5.66,1.98,3.81,3.38,1.92,0.814
ATATGTAGGTTACATCCGGGTCCTTCAGGCTATG,0.958,0.862,0.764,0.474,1.07,1.51,0.753,0.68
GCTTGTAGAACAAGGTTAAGAAAGACTAAGCTAA,-0.00172,0.534,0.188,-0.0592,0.633,0.947,-0.592,-0.315
ATATGTAGGTTACATCCTGGTCATTCAGGCTATG,1.25,1.72,1.3,0.78,1.35,1.26,0.551,0.582
TCTATTAGTTGATGAGGGCAACCGAAACAGCGGA,1.27,0.771,0.907,1.31,1.06,1.68,0.938,1.35
CCTGATAGGTCATGGTCAGCTAATCTACAGTATG,3.69,5.08,5.2,1.57,5.33,2.46,0.212,0.195
CCTAGTTGGTCAAGGTGACACACGCTATAGGTAC,1.8,1.49,1.74,0.165,1.05,2.06,1.65,0.83
TCATATAGGTAAAAGGTGAAAGTTGGTGTGGTAA,2.19,2.24,0.981,1.89,3.27,1.9,0.96,0.577
ATCTCTAGGTAACAAGATCAGTGAAAGAGAGGAC,0.262,0.574,0.868,-0.259,0.265,0.927,0.466,0.364
GCTGCTAGGTCAGGTTGGTTAGCTAACGGGTACG,2.43,2.43,3.37,0.744,0.769,1.77,0.549,0.682
ACTTACGGGTCAACGAGGTTATACCACGCGTATA,3.79,5.84,5.48,3.08,6.66,3.97,1.34,4.44
AATACAGGGTCACCGTAGGCCAGAGTACGCACAG,3.94,6.08,5.9,2.62,7.11,4.55,1.77,2.81
GAGACAGGGTCAGCTAGAGGCCAGAGTATGGAAA,3.05,6.57,4.77,1.03,4.3,3.06,0.161,0.581

Sequence,PBM binding z-score [1],PBM binding z-score [2],PBM binding z-score [3],PBM binding z-score [4],PBM binding z-score [5],PBM binding z-score [6],PBM binding z-score [7],PBM binding z-score [8]
TCATATAGGTAAATGCCAGGTGAAAGTCCGATCT,0.815,0.611,0.433,1.64,0.912,2.02,1.33,0.435
CTACCAAGGTGAACACGGTCGTTGATTACTATTC,1.24,0.852,0.843,0.773,0.777,2.07,0.961,0.015
CTCGAAAGGTAGGTTGAGGTGAGTATACGGATAA,0.59,0.129,0.396,-0.171,0.223,3.9,1.24,0.0952
CCTACTGGGCTACGAAAGGTCATTGATTCAGTGA,4.59,4.54,4.54,0.401,5.27,3.44,0.738,2.02
CGTCGAAGGTCAGAGAGGTCAGTGAATGCCGAGT,5.14,6.51,7.29,2.6,5.68,3.85,1.32,5.14
ATCTCTAGGTAAAACTCAGTTCAGTGAAGAACGC,0.751,0.623,0.586,0.726,0.153,1.18,0.901,2.13
GTACCAAGGTGAATAGGTCGATGATGAGTAGGCG,1.77,2.49,1.57,-0.426,1.86,1.52,0.425,0.182
TCATATAGGTAAATGCTAGGCGAAAGTCCGATCT,-0.15,0.217,0.256,1.43,0.556,0.231,0.0597,0.181
CCTGCTAGGTGATGGTCAGCTAATCTACAGTATG,-0.121,-0.189,0.108,-0.024,-0.424,-0.498,-0.545,-0.612
ACTCGGAGGACAAAGGTCAGAGGTACGCCAGTGA,4.58,5.98,5.03,0.647,5.39,3.49,0.633,1.68
CCTCGGAGGACAACACGAGGTCAGAGCTGCCAGA,3.53,3.58,3.22,0.871,2.23,3.57,2.8,1.85
GGAACGAGGGCAAATTGATAGCAGAGTTTGATGG,1.18,1.48,1.67,2.21,1,0.906,-0.171,1.31
CCTAGCAGGCCAATCTGGGTCACTCAGGGCTTGA,2.15,0.923,1.06,0.0967,0.498,3.58,0.158,-0.303
CGTCCAAGGTCAGCAGGTCAATGAAAGCGACGTG,5.24,6.59,6.73,2.62,5.64,4.03,2.46,2.23
CGAACTAGGTCAGAACAGGGCAGTGAAGGATGAT,2.52,2.65,3.35,0.463,1.28,2.69,0.148,0.0633
ATCGAAAGGTCGTGAGGTGAATATACAGAAAGGC,3.06,4.98,3.95,1.72,5.61,3.72,1.77,1.24
CTCGAAAGGTCGTGCTCAGGTGAGGATACCAAAC,2.88,5.12,3.74,2.24,4.62,4.22,2.06,0.965
TCATATAGGTAAGAGGTGAAAGTCGGTGTGGTAA,1.34,1.19,0.66,1.84,1.99,1.69,0.894,0.13
